Compounds with a hit are over-represented: about 7.4% of the library has one in this group of screens.
SNCA expr inh = reduces expression of the alpha-synuclein gene; 140,000 tested, 0.17% active; AID 1671194; HEK-293 SNCA-luciferase knock-in, luminescence, 24 h; Potency, µM (highest dose often 57.2 µM), without a hit: top-dose activity change, negative = inhibition, hits mostly inhibitors;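 further: plate controls were DMSO cells for no effect and cell-free wells for full effect; nearly all actives have a fitted effect of over 45% in size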
HEK293 viab = reduces viability of HEK-293 SNCA reporter cells. HEK-293-SNCA-luc viability, GF-AFC fluorescence, 24 h. Potency, µM (titrated, usually from 57.1 µM), for the others: top-dose activity change, negative = cytotoxicity, actives largely listed as cytotoxic. 150,000 tested, 0.12% active. AID 1671193;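 further: 0% = DMSO-treated cells and -100% = medium-only wells without cells; nearly all actives have a fitted effect of over 30% in size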
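HEK-293-SNCA-luc cells (1500/well) plated 24 h, then exposed 24 h to a dilution series; GF-AFC added 30 min at 37C, fluorescence 405/540 nm; normalised to medium-only and DMSO wells, Hill fit.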
hNpr1 antagonist = blocks ANP-stimulated signaling of human Npr1 receptor. HEK293 hNpr1 GloSensor cGMP, ANP-stimulated luminescence. Potency, µM (top dose mostly 46.3 µM), for the others: at the highest dose activity change, negative = inhibition, most hits filed as inhibitors. P16066. 76,000 tested, 1.6% active. AID 1347048; calls by dose curve; further: on the % scale 0 is the no-effect control and ±100 the full control effect; nearly all actives have a fitted effect of over 60% in size
Target sequence (P16066 whole entry, looked up): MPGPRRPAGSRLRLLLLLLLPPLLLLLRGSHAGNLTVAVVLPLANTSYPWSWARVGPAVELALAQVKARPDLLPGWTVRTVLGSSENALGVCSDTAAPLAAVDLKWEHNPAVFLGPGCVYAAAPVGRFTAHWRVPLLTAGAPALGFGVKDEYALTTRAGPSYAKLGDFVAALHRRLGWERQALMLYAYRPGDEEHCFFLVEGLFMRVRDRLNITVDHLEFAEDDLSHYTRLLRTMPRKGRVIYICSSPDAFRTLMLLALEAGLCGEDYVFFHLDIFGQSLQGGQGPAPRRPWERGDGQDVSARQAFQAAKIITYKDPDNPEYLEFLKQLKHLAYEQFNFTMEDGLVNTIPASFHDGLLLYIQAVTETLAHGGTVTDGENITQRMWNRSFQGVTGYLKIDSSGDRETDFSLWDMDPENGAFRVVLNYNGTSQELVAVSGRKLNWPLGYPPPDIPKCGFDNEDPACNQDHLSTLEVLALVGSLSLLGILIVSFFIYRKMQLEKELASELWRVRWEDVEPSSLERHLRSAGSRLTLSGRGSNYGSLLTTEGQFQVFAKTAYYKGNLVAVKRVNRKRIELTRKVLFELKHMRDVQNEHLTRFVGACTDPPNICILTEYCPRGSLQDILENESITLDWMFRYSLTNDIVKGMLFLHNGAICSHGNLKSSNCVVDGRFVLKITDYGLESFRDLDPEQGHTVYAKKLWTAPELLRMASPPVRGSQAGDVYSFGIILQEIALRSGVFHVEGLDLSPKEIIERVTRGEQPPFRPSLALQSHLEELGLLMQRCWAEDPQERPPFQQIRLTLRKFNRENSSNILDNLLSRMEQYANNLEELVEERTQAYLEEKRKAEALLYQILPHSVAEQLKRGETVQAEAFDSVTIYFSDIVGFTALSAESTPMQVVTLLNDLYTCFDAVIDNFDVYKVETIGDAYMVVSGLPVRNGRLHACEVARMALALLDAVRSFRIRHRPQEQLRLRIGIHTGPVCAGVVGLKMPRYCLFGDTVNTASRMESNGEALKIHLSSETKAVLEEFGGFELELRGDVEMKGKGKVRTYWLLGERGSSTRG
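Compound pre-incubated 30 min at room temperature on GloSensor-loaded HEK293 cells stably carrying hNpr1 and the pGS-40F cGMP biosensor. Stimulation uses hNppA at 0.1 nM final; luminescence is taken at baseline and 20 min post-agonist.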
FLuc inh = Photinus pyralis luciferase inhibition. Potency, µM (highest dose often 115 µM), most hits filed as inhibitors. 76,000 tested, 2.5% active. AID 1347043. purified P. pyralis luciferase, luminescence, biochemical; further: on the % scale 0 is the no-effect control and ±100 the full control effect; nearly all actives have a fitted effect of over 65% in size
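Biochemical qHTS: compound (6-point titration) added to 10uM D-luciferin plus 10uM ATP in Tris acetate pH 7.5 buffer with Mg, Tween-20 and BSA, then purified enzyme at 10nM; light output imaged.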
3T3 cytotox = NIH 3T3 cell cytotoxicity. 94,000 tested, 4.3% active. AID 1345082. NIH 3T3 viability, CellTiter-Glo ATP luminescence, 48-72 h. Potency, µM (doses to about 96.7 µM), without a hit: top-dose activity change, negative = cytotoxicity, usual class: inhibitors; further: on the % scale 0 is the no-effect control and ±100 the full control effect; nearly all actives have a fitted effect of over 55% in size
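Cells were seeded at 400 per well, treated with pin-transferred compound, and kept 48 or 72 hr at 37 °C before CellTiter-Glo addition and luminescence imaging of cellular ATP.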
HEK293 tox = kills HEK 293 cells; HEK 293 viability, ATP luminescence (CellTiter-Glo), 48-72 h; Potency, µM (highest dose often 115 µM), for inactives: top-dose activity change, negative = cytotoxicity, most hits filed as inhibitors; 94,000 tested, 6.6% active; AID 1345083; further: on the % scale 0 is the no-effect control and ±100 the full control effect; nearly all actives have a fitted effect of over 60% in size
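Cells seeded first (HEK 293, 250 cells/well), then compound added by pintool. Incubation ran 48 or 72 hr at 37 degree Celsius. CellTiter-Glo was added and luminescence imaged after 10 min at room temperature.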
NPR1 antag cnf = hNpr1 antagonism, confirmation assay; Potency, µM (top dose mostly 57.6 µM), for inactives: at the highest dose activity change, negative = inhibition, most hits filed as inhibitors; AID 1347044; 1,400 tested, 76% active; shares compounds with hNpr1 antagonist; HEK293 hNpr1 cGMP GloSensor luminescence, ANP-stimulated; calls by dose curve; further: nearly all actives have a fitted effect of over 70% in size
NPR2 antag = antagonizes human Npr2, subtype selectivity check | Potency, µM (top dose mostly 57.6 µM), without a hit: at the top dose activity change, negative = inhibition, usual class: inhibitors | 1,400 tested, 67% active | shares compounds with hNpr1 antagonist | AID 1347046 | HEK293 hNpr2 GloSensor cGMP luminescence, CNP-stimulated; calls by dose curve; further: nearly all actives have a fitted effect of over 70% in size
FLuc counter = inhibits firefly luciferase, false Npr1 antagonist flag; 1,400 tested, 0.7% active; Potency, µM (highest dose often 57.6 µM), for inactives: at the highest dose activity change, negative = inhibition, actives largely listed as inhibitors; shares compounds with hNpr1 antagonist; purified FLuc enzyme, luminescence, Km substrate; AID 1347047; further: 0% is about no effect
GloSensor cGMP = reduces cGMP signal in GloSensor control cells; Potency, µM (highest dose often 57.6 µM), without a hit: at the highest dose activity change, negative = inhibition, actives largely listed as inhibitors; 1,400 tested, 69% active; shares compounds with hNpr1 antagonist; HEK293 GloSensor cGMP, SNP-stimulated, luminescence; calls by dose curve; further: on the % scale 0 is the no-effect control and ±100 the full control effect; nearly all actives have a fitted effect of over 70% in size
* marks the source's active call; other numbers are inactive results; i = inactive; ? = inconclusive; / = no result shown; [ ] = another dose, or the depositor's remark. Unless noted, the call rests on the fitted dose curve; in most records, active means well fitted curve in the direction sought with a large enough effect; inconclusive means small, poorly fitted or top-dose-only effect, or another doubt; inactive means no such curve, though single readings can be large; an effect the other way counts as inactive or inconclusive. Potency means the concentration at half of the fitted maximal effect.

SMILES | SNCA expr inh | HEK293 viab | hNpr1 antagonist | FLuc inh | 3T3 cytotox | HEK293 tox | NPR1 antag cnf | NPR2 antag | FLuc counter | GloSensor cGMP
O=C(CCCc1ccccc1)N1CCC[C@H]1c1nc(-c2ccccc2)no1 | -5% | -5% | -12% | i | ? | ? | / | / | / | /
CCOc1cc(=O)n2c(c1C(=O)Nc1cccc(C(=O)OC)c1)CCCC2 | 4% | -20% | 1% | i | ? | ? | / | / | / | /
O=C(c1ccccc1)N1CCNc2cnc(Nc3cccc(F)c3)nc2C1 | -22%[87.6 µM] | -10%[87.6 µM] | 13µM* | i | ? | ? | 13µM* | 18µM* | -15%[86.2 µM] | 16µM*
Cc1noc(C)c1-c1cc2cc(C(C)C)oc2c(NCCc2ccccn2)n1 | 7%[87.6 µM] | -5%[87.6 µM] | -2%[70.6 µM] | i | ? | ? | / | / | / | /
CC(C)c1noc(-c2cn(C3CCN(C(=O)c4ccc(Cl)s4)C3)nn2)n1 (stereo not given) | -26% | -4% | 8.9µM* | i | ? | ? | 12µM* | 12µM* | -1% | 14µM*
OC1CC(c2cc(NCCCn3ccc4ccccc43)ncn2)C1 (stereo not given) | 10% | -5% | 11µM* | i | ? | ? | 19µM* | 19µM* | 0% | 12µM*
COc1ccc(-c2cnc3[nH]cc(CC(=O)Nc4cccc(N(C)C)c4)c3c2)cc1 | 27%[87.6 µM] | -28%[87.6 µM] | ? | i | ? | ? | ? | ? | -9%[86.2 µM] | -25%[86.2 µM]
CC(C)c1ccc(CNC(=O)C2CCN(c3cc(C(F)(F)F)ncn3)CC2)cc1 | -9% | -18% | 13µM* | i | ? | ? | 24µM* | 22µM* | 3% | 22µM*
O=C1Nc2ccccc2C12CN([S+](=O)([O-])c1cccc(C(F)(F)F)c1)C2 | -29% | -3% | / | / | ? | -22% | / | / | / | /
CN(CCc1ccccc1)Cc1cc(C(=O)N2CCOc3ccccc3C2)no1 | 10% | 5% | -1% | i | ? | ? | / | / | / | /
CCc1ccc(NC(=O)C2CCN(c3cc(C(F)(F)F)ncn3)CC2)cc1 | -10% | 0% | 7.9µM* | i | ? | ? | 11µM* | 11µM* | -1% | 9.7µM*
O=C(c1cc2ccccc2[nH]1)N1CCC2(CC1)CN(c1ccncn1)CC2CO (stereo not given) | 18% | -2%[12.5 µM] | -1% | i | ? | ? | / | / | / | /
Cc1ccc(NC(=O)Nc2cccc(C)n2)cc1 | 25% | -3% | / | / | / | / | / | / | / | /
Clc1cccc(CN2CC[C@H](c3nc4ccccc4[nH]3)C2)c1 | -46%[87.6 µM] | -19%[87.6 µM] | 25µM* | i | ? | 20µM* | 40µM* | ? | -2%[86.2 µM] | ?
Cc1nn2c(c1-c1ccccc1-c1ccccc1)N(CCC(C)C)CCC2 | 1.1µM* | ? | 1.6µM* | i | 8.9µM* | 7.9µM* | 0.99µM* | 1.6µM* | -14%[86.2 µM] | 0.79µM*
CCc1ccc(CN2CCC(O)(Cc3cc(-c4cccc(OC)c4)no3)CC2)o1 | -1% | -1% | -23% | i | ? | ? | -28% | -21% | -1% | ?
COc1ccc(Cl)cc1C(=O)N[C@@H]1CN(c2ncccn2)C[C@H]1CN(C)C | -9% | -2% | 7% | i | -11% | -16% | / | / | / | /
N#Cc1ccc(C(=O)NC2CCN(c3cc(-c4ccc(Cl)cc4)[nH]n3)CC2)cc1 | 26% | -3% | ? | i | -20% | ? | ? | ? | -2% | ?
COc1cccc(-c2noc(CC3CCN(C(=O)c4cccc(F)c4)CC3)n2)c1 | -25% | 3% | 6.3µM* | i | ? | ? | 6.1µM* | 6.9µM* | -1% | 4.8µM*
CC(=C/C(=O)O)/C=C/[C@]1(O)[C@@]2(C)CO[C@]1(C)C[C@H](O[C@@H]1O[C@H](CO)[C@@H](O)[C@H](O)[C@H]1O)C2 | / | -17%[23.9 µM] | / | / | / | / | / | / | / | /
COc1cccc(CC(=O)N2CCN(C(=O)c3nnn4c3COC(c3ccc(C)cc3)C4)CC2)c1 (stereo not given) | -25% | -19% | ? | i | -7% | ? | 24µM* | ? | 4% | ?
COc1cccc(CC(=O)NC2CCN(c3cc(-c4ccc(Cl)cc4)[nH]n3)CC2)c1 | -10% | -3% | ? | i | -24% | -30% | ? | ? | -3% | ?
COC(=O)N1CCN(C(=O)c2cccc(-c3ccccn3)c2)CC1 | -16%[87.6 µM] | 1%[12.5 µM] | / | / | -2%[138 µM] | i | / | / | / | /
COc1ccccc1NC(=O)Cn1c(-c2cccc(Cl)c2)nc(C)c(CCO)c1=O | 9% | -22% | -3% | i | -25% | ? | / | / | / | /
Cc1cccc2c1O[C@H]1[C@H](CO)CN(C(=O)CC(C)(C)C)[C@@H]21 | / | / | / | / | -12% | ? | / | / | / | /
O=C(c1cccs1)N1CCCC(Cc2noc(-c3cccnc3)n2)C1 (stereo not given) | 2% | -5% | 14% | i | ? | -14% | / | / | / | /
CN(Cc1ccccc1)C(=O)C1COC2(CCN(C(=O)CC(C)(C)C)CC2)N1C(=O)c1ccccc1 (stereo not given) | -8% | -2% | -1% | i | -27% | ? | / | / | / | /
O=C(Cc1ccc(Cl)cc1)N1CCC(c2n[nH]c(=O)n2Cc2ccc(F)cc2)CC1 | ? | -7% | -12% | i | ? | -21% | / | / | / | /
